# Bioassay records deposited in PubChem BioAssay by several laboratories.
# Bead autofluor – compound fluorescence in toxin protease inhibitor counterscreen. AID 624483. fluorescence intensity (concentration not given with the values). compound autofluorescence counterscreen, microsphere flow cytometry; stronger effect = higher value. actives 3.1% (n = 360,000); in the data active = fluorescence intensity above about 16000; inconclusive = no clear call, values can overlap the other calls
# BJeLR viability – MLPCN primary cell-based screen for lethality selective to Ras in HRASV12 cells; BJeLR (HRASV12) viability, CellTiter-Glo ATP luminescence, 48 h; inhibition, % (no concentration beside the values); actives 0.17% (n = 300,000); AID 1554, 2009; in the data active = inhibition above about 50%; inconclusive = no clear call, values can overlap the other calls
# BoNT F protease – BoNT/F light chain protease inhibitors, primary screen, biochemical, flow cytometry, MLPCN library. Botulinum neurotoxin type F light chain protease (Clostridium botulinum). Multiplex microsphere protease cleavage assay. inhibition, % at 10 µM. actives 0.22% (n = 360,000); in the data active = inhibition above about 35%, passing the limit was not always enough; inconclusive = no clear call, values can overlap the other calls; also: plate controls were buffer without enzyme for full effect and enzyme alone for no effect
# BoNT A protease – BoNT/A light chain protease inhibitors, primary screen, biochemical, flow cytometry, MLPCN library | multiplex microsphere protease substrate cleavage | inhibition, % at 10 µM | Botulinum neurotoxin type A light chain protease (Clostridium botulinum A str. ATCC 3502) | actives 0.17% (n = 360,000); also: plate controls were buffer without enzyme for full effect and enzyme alone for no effect
# Vc quorum ag – inducers of Vibrio cholerae quorum light production without autoinducers, primary screen, BH1578 luxS cqsA deficient, single point; V. cholerae BH1578 lux reporter, luminescence, 6 h; activation, % at 18.7 µM; actives 0.16% (n = 350,000); AID 588436, 2011; in the data active = activation mostly above about 9.7%, no sharp cut-off; inconclusive = no clear call, values can overlap the other calls; inactive = mostly below about 3.7%
# Anthrax LF inh2 – Bacillus anthracis LF protease inhibitors, primary screen, biochemical, multiplex microsphere, MLPCN library | Lethal factor (Bacillus anthracis), P15917 | multiplex microsphere protease cleavage assay | inhibition, % at 10 µM | actives 0.12% (n = 360,000); also: plate controls were buffer without enzyme for full effect and enzyme alone for no effect
# Target sequence (P15917 whole entry, looked up): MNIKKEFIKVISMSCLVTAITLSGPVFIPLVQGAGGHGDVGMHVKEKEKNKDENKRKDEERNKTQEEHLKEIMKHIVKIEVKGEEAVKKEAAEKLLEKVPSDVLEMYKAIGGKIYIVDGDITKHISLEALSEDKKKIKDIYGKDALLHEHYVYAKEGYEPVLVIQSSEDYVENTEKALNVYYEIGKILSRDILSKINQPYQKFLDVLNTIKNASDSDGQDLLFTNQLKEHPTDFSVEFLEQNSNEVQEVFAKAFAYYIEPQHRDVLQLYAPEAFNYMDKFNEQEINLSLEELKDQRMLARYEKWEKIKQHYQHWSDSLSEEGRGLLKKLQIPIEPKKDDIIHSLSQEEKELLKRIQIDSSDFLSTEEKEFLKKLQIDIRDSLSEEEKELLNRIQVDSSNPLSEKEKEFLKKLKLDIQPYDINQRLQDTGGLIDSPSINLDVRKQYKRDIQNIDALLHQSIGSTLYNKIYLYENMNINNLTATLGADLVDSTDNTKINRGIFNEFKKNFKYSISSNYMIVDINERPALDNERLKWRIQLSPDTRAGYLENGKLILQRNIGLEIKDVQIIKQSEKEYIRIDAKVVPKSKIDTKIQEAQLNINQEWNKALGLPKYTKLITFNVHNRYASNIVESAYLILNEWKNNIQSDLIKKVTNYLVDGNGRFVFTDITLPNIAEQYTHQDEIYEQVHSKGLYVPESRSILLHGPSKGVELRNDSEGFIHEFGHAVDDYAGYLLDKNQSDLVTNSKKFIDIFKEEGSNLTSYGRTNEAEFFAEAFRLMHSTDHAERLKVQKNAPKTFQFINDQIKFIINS
# * = called active by the depositor; i = inactive; ? = inconclusive; nt = no result given. The list is not random: actives were taken first. Their share in the collection is about 3.7%. Rule as the data show it, unless noted: active = inhibition above about 30%; inconclusive = no clear call, values can overlap the other calls; inactive = below that.
SMILES,Bead autofluor,BJeLR viability,BoNT F protease,BoNT A protease,Vc quorum ag,Anthrax LF inh2
CCOc1ccc(N/C(C)=C/C(=O)c2ccc(C)o2)cc1,9417,1.8,-0.1,0.1,nt,-17.2
Cn1c(SCC(=O)c2ccc(F)cc2)nnc1-c1cnccn1,18205*,4.1,6.6,4.4,i,-15.4
CCCCN1C(=O)C(CC(=O)NC2CCCC2)CC(C(=O)N(C(C)C)C(C)C)=C1C (stereo not given),3591,nt,-2.5,-0.2,-2.3,-5.3
CC1C(c2ccccc2)N(C)C(c2ccccc2)CC1(O)c1ccccc1 (stereo not given),17483*,2.2,-6.8,-5.7,i,-6.3
COc1ccc(OC)c(NC(=O)C2CCN(c3cc(-c4ccccc4)nc4ncnn34)CC2)c1,22638*,4.6,0.7,3.1,-0.2,3.2
CC(=C1C(=O)c2ccccc2C1=O)N1CCC(C(N)=O)(N2CCCCC2)CC1,23736*,-2.5,-2.0,-0.9,i,-5.8
N/C(=N\OC(=O)c1ccc(Cl)c(Cl)c1)c1ccccn1,9865,17.9,1.9,-0.1,i,-2.1
CC1CCCN(C(=O)CSc2nc3ncccc3[nH]2)C1 (stereo not given),3157,nt,2.8,0.8,-0.7,-2.2
CC(=O)N(O)c1ccc(C=Cc2ccccc2)cc1,4353,nt,-11.3,-0.4,nt,-5.9
CCOC(=O)/C=c1\s/c(=C\c2c(OC)ccc3ccccc23)c(=O)n1CC(=O)NCC1CCCO1 (stereo not given),16857*,-15.3,-6.4,-2.0,i,-3.5
CCCC(=O)Nc1cc(-c2cn3cccnc3n2)ccc1OC,18918*,0.3,6.9,5.3,-0.3,-0.5
Brc1cc(Br)c2nc(-c3ccc(N4CCOCC4)cc3)ccc2c1,19443*,nt,9.7,?,1.4,23.9
Nc1c(S(=O)(=O)c2cccs2)c2nc3ccccc3nc2n1Cc1cccs1,2901,4.7,-4.0,0.5,-0.4,-1.2
O=C(NC1CCCCC1)C1CCN(S(=O)(=O)c2cccs2)CC1,3849,-0.8,4.4,0.8,i,-2.0
CCn1c(C)nc2c(=O)oc3ccccc3c21,21816*,0.6,2.0,0.8,i,-1.1
c1ccc(OCCNc2ccn3nc(-c4cccs4)cc3n2)cc1,4202,nt,-6.5,-0.2,-0.6,-5.6
Cn1c(=O)c2c(ncn2CCN(CCO)Cc2ccccc2)n(C)c1=O,20125*,2.8,7.9,3.8,i,-13.8
O=C(c1ccc2c(c1)N(Cc1ccccc1)C(=O)c1ccccc1S2)N1CCCC1,21624*,0.8,4.1,?,-0.3,0.9
O=C(OCCN1C(=O)c2cccc3c(N4CCOCC4)ccc(c23)C1=O)c1ccc(Cl)cc1,3644,36.1,11.8,34.4*,-0.2,11.6
Nc1[nH]c(C(=O)c2ccccc2)c(-c2ccc(Cl)c(F)c2)c1C(=O)NCCc1c[nH]c2ccccc12,6235,nt,-3.3,-0.9,nt,4.2
O=C(c1ccco1)n1nc(-c2ccco2)nc1SCc1ccccc1,21774*,3.9,4.6,2.6,-2.1,2.0
COc1cccc(CN(C)C(=O)c2cccc(S(=O)(=O)Nc3cccc(C)c3)c2)c1OC,?,nt,11.9,0.5,-3.8,-2.9
N#C/C(=C/C1=C(N2CCOCC2)C(=C/c2ccc(Cl)cc2Cl)/CC1)C(=O)Nc1ccccc1F,4751,nt,10.9,1.3,nt,12.0
CCCCCOc1ccc(Br)cc1/C(C)=N/NC1=NCCN1,3600,81.0*,?,1.9,i,-1.2
Cc1ccc(N2C(=O)CSC23C(=O)Nc2ccccc23)cc1 (stereo not given),?,3.7,-10.0,-0.1,-0.5,-5.6
N/C(=N\OS(=O)(=O)c1ccc(Br)cc1)c1ccncc1,21736*,3.9,5.9,2.9,i,2.6
c1ccc(COc2cccc(-c3cc4nc(NCc5cccs5)ccn4n3)c2)cc1,3836,nt,-4.2,0.4,-7.7,0.3
CCOC(=O)CN(C(=O)c1snc(C(N)=O)c1N)C(C(=O)NCCC(C)C)c1ccc(C)cc1 (stereo not given),3572,nt,-1.8,-0.5,i,-2.9
COc1ccccc1OCCn1ccnc1,4190,6.2,?,0.4,-0.4,13.1
